Source: article PMC4336329 (PLoS ONE, 2015)
About 14,000 (4.5%) of roughly 310,000 compounds showed an effect of 50% or more. The effect is printed as a negative number. What follows is part of a selection rich in strong results, with near analogues and random picks from the rest.

Molecular target: human ether-à-go-go-related gene (hERG) potassium channel (human, UniProt Q12809)
Test: primary screen, population patch clamp on CHO cells stably expressing hERG; higher = less effect of the substance
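Also: peak tail current of the secondary pulse compared with the same well before compound.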

Sequence of human ether-à-go-go-related gene (hERG) potassium channel (Q12809 whole entry, looked up): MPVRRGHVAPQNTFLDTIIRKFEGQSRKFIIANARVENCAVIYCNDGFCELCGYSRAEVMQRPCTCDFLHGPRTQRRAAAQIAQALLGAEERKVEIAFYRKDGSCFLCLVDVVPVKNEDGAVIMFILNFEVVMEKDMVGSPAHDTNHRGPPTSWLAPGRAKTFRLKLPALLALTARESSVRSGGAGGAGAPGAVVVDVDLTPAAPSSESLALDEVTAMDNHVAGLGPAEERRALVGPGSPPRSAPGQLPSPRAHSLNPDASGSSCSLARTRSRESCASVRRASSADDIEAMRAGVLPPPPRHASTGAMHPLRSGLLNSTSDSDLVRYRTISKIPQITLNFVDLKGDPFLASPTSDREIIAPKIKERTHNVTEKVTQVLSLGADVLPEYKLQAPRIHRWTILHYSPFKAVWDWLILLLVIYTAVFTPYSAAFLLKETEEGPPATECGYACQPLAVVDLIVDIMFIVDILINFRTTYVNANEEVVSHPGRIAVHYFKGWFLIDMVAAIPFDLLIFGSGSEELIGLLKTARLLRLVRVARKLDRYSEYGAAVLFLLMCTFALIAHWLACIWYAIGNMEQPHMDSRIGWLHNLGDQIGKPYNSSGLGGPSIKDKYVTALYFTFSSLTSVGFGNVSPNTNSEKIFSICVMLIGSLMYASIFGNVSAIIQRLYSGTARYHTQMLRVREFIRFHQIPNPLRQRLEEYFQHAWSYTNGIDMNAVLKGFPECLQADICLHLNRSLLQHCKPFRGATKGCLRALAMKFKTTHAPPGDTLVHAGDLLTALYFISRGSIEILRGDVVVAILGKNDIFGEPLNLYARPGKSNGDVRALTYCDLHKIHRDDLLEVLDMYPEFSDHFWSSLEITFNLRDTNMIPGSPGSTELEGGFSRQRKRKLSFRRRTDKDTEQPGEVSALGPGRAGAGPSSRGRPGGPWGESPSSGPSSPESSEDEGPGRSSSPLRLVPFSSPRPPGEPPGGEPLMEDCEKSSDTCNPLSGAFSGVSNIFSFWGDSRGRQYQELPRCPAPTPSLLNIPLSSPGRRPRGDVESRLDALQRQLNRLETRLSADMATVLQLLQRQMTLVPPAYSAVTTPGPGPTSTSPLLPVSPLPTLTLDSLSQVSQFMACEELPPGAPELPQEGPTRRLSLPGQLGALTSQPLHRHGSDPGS

| Structure (SMILES) | hERG current change (%, negative = inhibition) at 10uM |
| --- | --- |
| O=C(CSCc1ccccc1)Nc1ccc(F)c(F)c1 | -3.2% |
| COC(=O)c1sccc1NC(=S)N1CCCC(C)C1 (stereo not drawn) | 14.6% |
| c1ccc(-c2cc(-c3ccccc3)n3ncnc3n2)cc1 | -49.5% |
| Cc1ccc(C(C(=O)NC(C)(C)C)N(CCCN2CCOCC2)C(=O)c2ccc(-c3ccccc3)[nH]2)o1 (stereo not drawn) | -76.5% |
| CN=C(Nc1ccccc1OC)SC1CC(=O)N(c2ccc(C(=O)OC)cc2)C1=O (stereo not drawn) | -12.5% |
| Cc1cccc(NC(=O)c2ccc([N+](=O)[O-])cc2Cl)n1 | -22.8% |
| O=C(c1cccc(C(=O)N2CCN(c3ccc(F)cc3)CC2)c1)N1CCN(c2ccc(F)cc2)CC1 | -72.5% |
| COCCNC(=O)CN1CCN(S(=O)(=O)c2ccc3c(c2)CCCC3)CC1 | -7.28% |
| CC(C)CN(C(=O)COC(=O)C1CC1)c1c(N)n(Cc2ccccc2)c(=O)[nH]c1=O | 13% |
| O=C1C=C(Nc2ccccc2)CC(c2ccccc2)C1 (stereo not drawn) | 9.51% |
| CN1CCC(=O)N([C@H](CN=[N+]=[N-])c2ccccc2)CC1 | 6.65% |
| COc1ccc(OC)c(CN2CCN(C(=O)c3cccc(S(=O)(=O)Nc4ccccc4OC)c3)CC2)c1 | -38.2% |
| Cl.O=C(CCN1CCC(c2ccccc2)C1)c1ccc2c(c1)OCCO2 (stereo not drawn) | -56% |
| CSCCC(NC(=O)c1ccccc1Br)C(=O)N1CCN(C(C)=O)CC1 (stereo not drawn) | 8.22% |
| COc1ccccc1/C=C1\SC(=S)N(CCC(=O)NCCCn2ccnc2)C1=O | -44.7% |
| COCc1c(C(=O)N2CCN(Cc3nc4ccccc4s3)CC2)oc2ccccc12 | -72.5% |
| O=C(COc1ccccc1)Nc1c(C(=O)N2CCC(N3CCCCC3)CC2)oc2ccccc12 | -69% |
| COCCNC(=O)CSc1nc2ccccc2c(=O)n1CCC(=O)N1CCN(c2ccccc2)CC1 | -35% |
| COc1ccc(C(=O)NC2CC2)cc1OC1CCN(C(C)CSC)CC1 (stereo not drawn) | -75.4% |
| Fc1cccc(Cl)c1Cn1ncc2ccccc21 | -7.36% |
| Cc1ccc(-n2nc3c(c2NC(=O)CC(C)C)CS(=O)(=O)C3)c(C)c1 | 25% |

| Structure (SMILES) | hERG current change (%, negative = inhibition) at 10uM |
| --- | --- |
| C=CCNC(=S)NNC(=O)CCC(O)CCCCC (stereo not drawn) | 16.4% |
| COc1cccc(OC)c1OCCCCN1CCCC1 | -2.47% |
| O=[N+]([O-])c1ccc(N2CCN(c3ccc([N+](=O)[O-])cc3CO)CC2)c(CO)c1 | -64.7% |
| CC(=O)n1nc2nc(C)cc(C)c2c1N | 13.9% |
| O=C(c1cc(F)c(F)cc1Cl)N1CCN(CCc2ccccc2)CC1 | -71.6% |
| CCN(CCC(=O)Nc1ccc(Br)c(C)c1)Cc1ccccc1.Cl | -36.8% |
| Cc1ccc(CCN2CC(C(=O)O)CC2=O)cc1 (stereo not drawn) | -0.636% |
| COc1cc(/C=C/c2noc(-c3ccccc3O)n2)cc(OC)c1OC | 9.26% |
| O=S(=O)(NCCCc1ccccc1)c1ccc(Br)cc1 | -9.3% |
| Cc1ccc(N2CC(C(=O)Nc3cccnc3)CC2=O)cc1 (stereo not drawn) | -9.42% |
| C/C(=N/OCC(=O)NCCCCCCNC(=O)CO/N=C(/C)c1cccs1)c1cccs1 | -20.8% |
| CCn1c(SCC(=O)N/N=C(\C)c2ccncc2)nnc1-c1ccc(C)cc1 | -20.6% |
| CCN(Cc1ccccc1)Cc1ccc(OCc2ccccc2)c(OC)c1 | -31.2% |
| O=C(CSc1nc2ccccc2nc1SCC(=O)N1CCOCC1)N1CCOCC1 | -5.85% |
| Cc1ccc(C(=O)N(C)CC(=O)Nc2cccc(F)c2)cc1S(=O)(=O)N1CCCCC1 | -10.5% |
| COc1ccc(-c2cc(=O)oc3cc(OCC(C)=O)ccc23)cc1 | -74.6% |
| O=C(NCCc1ccccc1)C1CCN(S(=O)(=O)N2CCC3(CC2)OCCO3)CC1 | -0.566% |
| CCOc1cc(CNCCc2ccc(S(N)(=O)=O)cc2)cc(Cl)c1OCc1ccccc1.Cl | -70.7% |
| O=C(CN1CCOCC1)Nc1c(C(=O)C2CC2)oc2ccccc12 | -6.8% |
| CC1(C)c2ccccc2N2CC(=O)NC21/C=C/c1ccco1 (stereo not drawn) | 2.9% |
| COC(=O)c1ccccc1NC(=O)NCc1ccc2c(c1)OCO2 | -11.4% |

| Structure (SMILES) | hERG current change (%, negative = inhibition) at 10uM |
| --- | --- |
| Cc1ccc(-c2nc(NCCCO)c3ccccc3n2)cc1 | -41.2% |
| COc1cc(OC)c2ccc(=O)oc2c1C(CC(=O)N1CCCC(C)C1)c1ccc2c(c1)OCO2 (stereo not drawn) | 4.24% |
| c1ccc(-n2ncc3c(NCCCN4CCOCC4)ncnc32)cc1 | -11% |
| CC(=O)N(CC(=O)O)c1ccccc1 | 10.5% |
| O=C1N(Cc2cccnc2)C[C@@H]2C[C@@H](c3cccc(C(F)(F)F)c3)N3CCC[C@@]123 | -10.3% |
| COc1ccc(CCNC(=O)C2CCCN(c3ncnc4c3nc3n4CCCCC3)C2)c(OC)c1 (stereo not drawn) | -42.8% |
| COc1ccc(/C=C/c2nc(-c3ccccc3O)n[nH]2)cc1OC | 12.1% |
| Cc1nc(SCC(=O)NC2CC2)c2c(C)c(C)sc2n1 | 6.21% |
| O=C(NCCc1c[nH]c2ccccc12)c1c(Cl)nc2sccn12 | 15.4% |
| Clc1cccc(-c2nc(NCCCN3CCOCC3)c3ccccc3n2)c1 | -10.1% |
| O=C(Cc1coc2cc3c(cc12)CCC3)NC1CCCCCCC1 | 0.532% |
| O=[N+]([O-])c1ccc(CSc2ccc(S(=O)(=O)N3CCCC3)cn2)cc1 | -32.6% |
| CC(/C=N/NC(=O)Cc1cccn1C)=C\c1ccco1 | -13.1% |
| C/C(=N\NC(=O)c1nnn(-c2nonc2N)c1CN1CCCCCC1)c1ccc(Br)cc1 | 24.6% |
| O=C(O)C(Cc1ccccc1)N1C(=O)CCC1=O (stereo not drawn) | 14.4% |
| COC(=O)c1ccc(Nc2nc(C)cc(C)n2)cc1 | 10.9% |
| COCCn1c(C)cc(C(=O)CN2C(=O)NC3(CCCCCC3)C2=O)c1C | -27.8% |
| Nn1c(SCC(=O)N2CCN(S(=O)(=O)c3ccc(Cl)cc3)CC2)nnc1-c1cccs1 | -52.1% |
| Cc1ccccc1C(=O)NC(=S)Nc1ccccc1C(=O)O | 15.5% |
| CCCCCCCNC(=O)C1(CC2CC(c3cccc(Br)c3)=NO2)CCN(C(=O)OC(C)(C)C)CC1 (stereo not drawn) | 3.88% |
| C#CCOc1ccc(/C=C2\SC(=S)N(Cc3cccnc3)C2=O)cc1 | 15.9% |

| Structure (SMILES) | hERG current change (%, negative = inhibition) at 10uM |
| --- | --- |
| O=C(C1CCN(C2CCN(Cc3ccc4cc(F)ccc4n3)CC2)CC1)N1CCCC1 | -77.3% |
| Brc1ccccc1OCCCN1CCCCCC1.O=C(O)C(=O)O | -72.6% |
| CN(C)CCN(C(=O)C1=COCCO1)c1nc2ccc(F)cc2s1.Cl | -73% |
| CC(=O)NC(Cc1cccc(F)c1)C(=O)NC1CCN(c2nnnn2-c2ccccc2)CC1 (stereo not drawn) | -5.71% |
| Cc1cc(C)c(C(=O)CSc2nnc(C)s2)c(C)c1 | 18.2% |
| CC1Cc2cc(/C(O)=C3\C(=O)C(=O)N(CCN(C)C)C3c3ccccc3F)ccc2O1 (stereo not drawn) | 2.94% |
| Cc1ccc(C)c2c1cc(C)c1nnc(SCC(=O)c3cccs3)n12 | -61.5% |
| COc1ccc(C(C)n2c(C)c3c(C)nnc(C)c3c2C)cc1 (stereo not drawn) | -57.9% |
| CS(=O)(=O)Nc1ccc(C(=O)NCCSCc2ccccc2)cc1 | -45.1% |
| Cc1onc(-c2c(F)cccc2Cl)c1C(=O)OCc1cnc(Cl)s1 | -3.61% |
| O=C1CN(C(=O)/C=C/c2ccc(Cl)cc2)c2ccccc2N1 | -75.2% |
| COc1ccccc1-c1sc2cc3c(cc2c1C#Cc1ccccn1)OCO3 | 8.78% |
| NC(=O)C1CCN(CC(O)CSc2ccccc2)CC1 (stereo not drawn) | -0.00192% |
| O=C(COC(=O)c1nc(Cl)ccc1Cl)Nc1ccc2c(c1)OCO2 | -3.62% |
| Cc1ccc(C(=O)NC2CCCC(C)C2C)cc1S(=O)(=O)N1CCCCC1 (stereo not drawn) | -20.6% |
| Cc1cc(C)cc(C(=O)NCC(=O)OCC(=O)c2cc(C)n(CC(F)(F)F)c2C)c1 | 1.83% |
| O=C(c1cc2nc(-c3ccccc3)cc(-c3ccccc3)n2n1)N1CCC2(CC1)OCCO2 | -49.4% |
| Cc1cccc2cc3c(NC(=O)CC(C)C)nn(C)c3nc12 | 10.2% |
| COc1ccc(-c2nnnn2C(C)C)cc1 | -0.893% |
| CCOc1ccc2nc(NS(=O)(=O)c3cccs3)sc2c1 | 20.8% |
| COc1cccc(CC2(CO)CCCN(Cc3ccc(CO)o3)C2)c1 (stereo not drawn) | -7.04% |
